In all, about 320,000 compounds went through this assay and about 1,700 (0.53%) were called active.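 The calls were made as follows: active = inhibition above the campaign mean of all compounds plus 3 SD (cut at about 26% in these data); inactive = the rest.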 This excerpt belongs to a sample that is enriched for actives.
target: Protein phosphatase methylesterase 1 (Homo sapiens) (UniProt Q9Y570); experiment: human PME-1 methylesterase blockers – biochemical, fluorescence polarization, FP-Rh probe, HTS, primary screen (AID 2130); details: recombinant PME-1, FP-Rh probe fluorescence polarization; at 5.9 µM; stronger effect = higher value;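 also: competitive labeling of PME-1 active site by serine hydrolase directed probe; 0% = PME-1 with DMSO and 100% = wells lacking PME-1 enzyme; inhibitors block probe labeling so polarization falls and inhibition rises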
Sequence (Q9Y570 whole entry, looked up): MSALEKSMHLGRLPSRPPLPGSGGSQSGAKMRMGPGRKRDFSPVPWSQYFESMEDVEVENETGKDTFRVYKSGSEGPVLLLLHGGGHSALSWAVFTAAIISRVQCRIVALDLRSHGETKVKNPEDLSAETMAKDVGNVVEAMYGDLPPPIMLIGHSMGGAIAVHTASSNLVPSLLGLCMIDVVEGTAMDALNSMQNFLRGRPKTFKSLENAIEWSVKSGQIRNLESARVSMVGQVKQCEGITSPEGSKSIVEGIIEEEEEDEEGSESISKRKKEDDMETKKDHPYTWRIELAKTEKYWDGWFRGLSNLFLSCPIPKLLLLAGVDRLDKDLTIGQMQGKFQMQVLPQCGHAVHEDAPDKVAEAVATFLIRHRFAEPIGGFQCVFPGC

Compound | inhibition
Cc1cc(C)c(C2C3=C(Nc4c2c(C)nn4-c2ccccn2)c2ccccc2C3=O)c(C)c1 (stereo unspecified) | -4.18% (inactive)
COc1ccccc1C1C(C(N)=O)=C(C)Nc2nc(CCCO)nn21 (stereo unspecified) | -0.55% (inactive)
CCCCN(CCCC)CCNC(=O)CN1C(=O)COc2ccc(S(=O)(=O)N3CCOCC3)cc21 | -2.01% (inactive)
CCC(=O)c1ccc(OCC(=O)Nc2ccc3nc(C)sc3c2)cc1 | -15.4% (inactive)
N#CCCN(C(=O)COC(=O)C1CCN(c2ccc(C(F)(F)F)cn2)CC1)c1ccc(F)cc1 | 1.79% (inactive)
COC(=O)c1ccc(CN2C(=O)NC(c3ccccc3)(c3ccccc3)C2=O)o1 | 0.13% (inactive)
Cc1ccc(Cn2nnc3c(=O)[nH]c(C4CCN(S(=O)(=O)/C=C/c5ccccc5)CC4)nc32)cc1 | 31.4% (active)
Cc1nc(NC(=O)c2cccc(Cl)c2)sc1-c1csc(Nc2cccc(Cl)c2)n1 | 32.1% (active)
COc1cccc(C2Nc3cccc4cccc(c34)N2)c1 | 14.7% (inactive)
O=S(=O)(NCCc1ccc(Cl)cc1)c1cccs1 | 6.08% (inactive)
FC(F)(F)c1nc2ccccc2nc1N/N=C/c1ccc(Cl)cc1 | 2.4% (inactive)
Oc1c(Cl)cc(Cl)c(Cl)c1Cc1c(O)c(Cl)cc(Cl)c1Cl | 27% (active)
O=C(NCCS(=O)(=O)N1CCN(c2ccccc2F)CC1)c1ccc(Br)o1 | 3.82% (inactive)
N#Cc1c(C(F)(F)F)cc(-c2cccs2)nc1N1CCCCC1 | 2.44% (inactive)
CC(=O)N/C(=C/c1ccc(Cl)cc1)C(=O)NCCc1c[nH]c2ccccc12 | 1.47% (inactive)
COc1ccc(/C=N/Nc2ncnc3sc4c(c23)CCCC4)cc1O | 29.7% (active)
COc1ccc(C(=O)OC(C)C(=O)NC2CCCC2)cc1S(=O)(=O)N1CCOCC1 (stereo unspecified) | 2.8% (inactive)
COc1cnn(-c2ccc([N+](=O)[O-])cc2)c(=O)c1Cl | -4.7% (inactive)
CCOc1[nH]n(-c2ccc(Cl)cc2)c(=O)c1C=Nc1ccc(O)cc1 | 14.7% (inactive)
CCOC(=O)c1c(C)oc(C)c(C(=O)OCC)c1=O | 2.67% (inactive)
COc1cc(/C=N\Nc2nc(-c3cccs3)c(NC(C)=O)s2)ccc1O | 7.62% (inactive)
CCc1ccc(NC(=O)CN2C(=O)COc3ccc(S(=O)(=O)N4CCCC4)cc32)cc1 | -0.43% (inactive)
Cc1ccc(-n2c(SCC(=O)N3CCC(C(=O)O)CC3)nc3ccccc3c2=O)cc1C | 5.62% (inactive)

Compound | inhibition
COc1cccc(/C=N/Nc2cc(C)nc(-c3ccccc3O)n2)c1O | 23.9% (inactive)
COc1ccc(NC(=O)CCNC(=O)Cn2cnc3sc4c(c3c2=O)CCCC4)cc1OC | -4.87% (inactive)
COc1ccc(Cn2nnc3c(=O)[nH]c(C4CCN(C(=O)c5ccccc5Cl)CC4)nc32)cc1 | 10.2% (inactive)
CCN1CCN(C(=O)N[C@@H](C(=O)N[C@@H]2C(=O)N3C(C(=O)O)=C(CSc4nnnn4C)CS[C@H]23)c2ccc(O)cc2)C(=O)C1=O | 1.33% (inactive)
COC(C(=O)Nc1ccc(C(C)=O)cc1)c1ccccc1 (stereo unspecified) | -5.79% (inactive)
COc1cc(NS(=O)(=O)c2ccc(NC(=O)c3ccc([N+](=O)[O-])cc3)cc2)ncn1 | 4.2% (inactive)
CN(Cc1ccccc1)C(=O)c1ccc(NC2=NC3CS(=O)(=O)CC3S2)cc1 (stereo unspecified) | 0.07% (inactive)
CCN(CC)C(=O)CSC(Nc1cccc(F)c1)=C(C#N)C#N | -5.27% (inactive)
COc1cc2ccccc2cc1C(=O)Nc1ccc(NC(=O)c2cccs2)cc1 | -34% (inactive)
COCCOC(=O)c1sc(=S)n(CCOC)c1N | 35% (active)
CN(Cc1c(F)cccc1Cl)S(=O)(=O)c1cccs1 | 4.21% (inactive)
COc1cccc(N2CCN(CC(=O)Nc3ccnn3C3CCCC3)CC2)c1 | 0.47% (inactive)
Cc1cccc(C)c1NC(=S)N1CCCCCC1 | -3.93% (inactive)
Oc1ccc(N=Cc2c(O)ccc3ccccc23)cc1 | 52.4% (active)
CCOc1cc(/C=N/NC(=O)c2cc(-c3ccccc3)nc3ccccc23)ccc1O | -7.58% (inactive)
COC(=O)[C@H](C)NC(=O)Nc1ccc(OC(F)(F)F)cc1 | 0.46% (inactive)
COc1ccccc1C(=O)NC(CCSC)C(=O)NNC(=O)c1ccccc1C (stereo unspecified) | -6.59% (inactive)
CC[N+](C)(CC)CCC[n+]1c(-c2ccccc2)c2cc(N)ccc2c2ccc(N)cc21 | 54.4% (active)
CC(=O)Nc1cccc(Nc2nc(-c3cccs3)nc3ccccc23)c1 | -31.9% (inactive)
CCOc1ccc(-c2cn(S(=O)(=O)c3cccc4nsnc34)nc2N)cc1 | 2.2% (inactive)
CN(CCc1ccccn1)S(=O)(=O)c1ccc2c3c(cccc13)C(=O)N2 | 7.3% (inactive)
COCCNC(=O)c1ccccc1NS(=O)(=O)c1ccc(C)c([N+](=O)[O-])c1 | -1.62% (inactive)
O=S(=O)(Nc1ccccc1Cl)c1cccc2nsnc12 | -1.38% (inactive)

Compound | inhibition
COc1ccccc1N1CCN(/N=C/c2ccc(O)cc2O)CC1 | 2.94% (inactive)
COc1ccc(CC(NC(C)=O)C(=O)NC2CCN(C(=O)Nc3ccc(C#N)cc3)CC2)cc1OC (stereo unspecified) | 2.43% (inactive)
COc1ccc(NS(=O)(=O)c2cc(NC(=O)CC(=O)c3ccc([N+](=O)[O-])cc3)ccc2C)cc1 | 27% (active)
O=c1c2ccccc2nc(N/N=C/c2ccccc2)n1O | -3.42% (inactive)
CCOc1ccc(S(=O)(=O)N(CC(=O)NCC(F)(F)F)Cc2ccco2)cc1 | -1.32% (inactive)
Nc1c(N(Cc2ccco2)C(=O)c2cccc(F)c2)c(=O)[nH]c(=O)n1Cc1ccccc1 | 3.17% (inactive)
Cc1ccc(NC(=O)N2CCC(c3nc4c(nnn4Cc4c(F)cccc4Cl)c(=O)[nH]3)CC2)cc1 | 4.6% (inactive)
Clc1ccc(-c2cc(COc3ccccc3)no2)cc1Cl | -8.92% (inactive)
COc1cccc(N2C(=O)CC(N3CCc4ccccc4C3)C2=O)c1 (stereo unspecified) | 1.67% (inactive)
Cc1ccc(Cl)c(OCC(=O)N2CCc3ccccc3C2)c1 | 2.04% (inactive)
O=C(NNc1c2ccccc2nc2ccccc12)c1cc2ccccc2cc1O | 76.5% (active)
Cc1ccc(NS(=O)(=O)c2ccc(N/N=C/c3ccccc3OCC(=O)O)c([N+](=O)[O-])c2)c(C)c1 | 78.2% (active)
CCc1ccccc1OCC(=O)Nc1ccc(C)c(S(=O)(=O)N2CCCCCC2)c1 | -30.7% (inactive)
CCOC(=O)c1c(N)sc(C(C)=O)c1C | 3.77% (inactive)
CCOc1cc(C(=O)Nc2c(C)ccc3nsnc23)cc(OCC)c1OCC | -3.07% (inactive)
COc1ccc(C(=O)CC(=O)C(=O)Nc2cc([N+](=O)[O-])ccc2OC)cc1 | -2.97% (inactive)
O=C(Nc1ccc(C(F)(F)F)cc1)c1cccc(-n2cnnn2)c1 | -9.13% (inactive)
O=C(NCCc1ccccn1)c1nc(Cn2cc([N+](=O)[O-])cn2)no1 | -4.02% (inactive)
COc1ccc(CN2CCCC(C(=O)c3ccc(Cl)cc3)C2)cc1Cn1cncn1 (stereo unspecified) | 4.9% (inactive)
COc1cc(OC)cc(C(=O)NNC(=O)CCOc2ccccc2OC)c1 | -2.05% (inactive)
COc1ccc(F)cc1C(=O)COC(=O)c1n[nH]c(=O)c2ccccc12 | 2.97% (inactive)
CCOc1ccc2nc(Nc3nc4ccc(NC(C)=O)cc4s3)sc2c1 | 50.7% (active)
N=c1n(CCc2ccccc2)c2ccccc2n1Cc1ccccc1F | -11% (inactive)

Compound | inhibition
O=C(CCC1CCCN(Cc2ccc(O)c(Cl)c2)C1)NCc1ccccc1F (stereo unspecified) | -1.64% (inactive)
COc1ccccc1-c1c(C)nn2c(C)c(C(C)=O)cnc12 | -0.93% (inactive)
Cc1[nH]c2c(C(=O)N3CCCC(CCC(=O)NCc4ccccc4F)C3)cccc2c1C (stereo unspecified) | 28.6% (active)
O=c1c2sccc2nc(SCc2cc(=O)n3ccccc3n2)n1-c1ccc(Br)cc1 | 6.68% (inactive)
CCCCCCC(=O)Nc1nc(C)c(-c2csc(Nc3cc(Cl)ccc3OC)n2)s1 | 13.6% (inactive)
COC(=O)COc1ccc2c(c1C)O/C(=C\c1ccco1)C2=O | -9.46% (inactive)
CCOC(=O)Cc1c(C)nc2c(C#N)c(C)nn2c1C | -0.83% (inactive)
CCC(C(=O)NC1CCCC1)N(C(=O)Cn1nnc(-c2ccc(C)o2)n1)c1ccc(OC)c(OC)c1 (stereo unspecified) | 2.08% (inactive)
COc1cc(/C=N/NC(=O)c2ccc(N3CCCC3=O)cc2)ccc1O | 5.91% (inactive)
Cc1ccc(-c2ccnc3nc(Sc4ncc(C(F)(F)F)cc4Cl)nn23)cc1 | -0.19% (inactive)
Cc1occc1C(=O)NC1CCCN(Cc2ccc(CC(C)C)cc2)C1 (stereo unspecified) | 5.69% (inactive)
CC(=O)Nc1nc(C)c(-c2csc(Nc3ccc(S(N)(=O)=O)cc3)n2)s1 | -2.64% (inactive)
Oc1ccc(N=Cc2sc3ccccc3c2Cl)cc1 | 14.5% (inactive)
CC(=O)c1ccc(OCC(O)CN2CCN(S(=O)(=O)c3cccc(Br)c3)CC2)cc1 (stereo unspecified) | 7.43% (inactive)
O=C(Nc1ccnn1C1CCN(Cc2cccc(OCCO)c2)CC1)C1CCCC1 | 4.32% (inactive)
COc1ccc(NC(=O)[C@H](NC(=O)[C@@H]2Cc3ccccc3CN2)c2ccccc2)cc1 | -3.82% (inactive)
O=C(CN1C(=O)NC2(CCCCC2)C1=O)NCCc1c[nH]c2ccccc12 | 1.73% (inactive)
Oc1ccc(C2Nc3cccc4cccc(c34)N2)cc1 | 53.6% (active)
COc1ccnc(Oc2ccccc2)c1-c1ncn[nH]1 | 3.26% (inactive)
O=S(=O)(c1cnccc1N1CCN(/N=C/c2ccc(Br)cc2)CC1)N1CCCCC1 | 1.2% (inactive)
Cc1ccc2nc(SCC(=O)N3CCN(c4ccccc4)CC3)nc(=O)n2c1 | 11.8% (inactive)
CCc1noc(C)c1C(=O)Nc1nc2ccc(OC)cc2s1 | 2.67% (inactive)
